± gives the standard deviation.

The assay has as its system OVCAR-3-derived ovarian cancer stem-like cells (spheroids). Kind of assay: cell growth relative to untreated control; higher = more growth (less inhibition). As to conditions: 2.29 µM; 96 h. A digest of the protocol:
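After trypsin dissociation, OVCAR-3 spheroid-derived stem-like cells were placed in ultra-low attachment 96-well plates at 50,000 cells/mL in stem cell medium and preincubated for 24 h. Treatment at 2.29 uM followed for 96 h at 37°C, 5% CO2, with 4 replicate wells per compound. A 4 h TOX8 resazurin fluorescence read (ex 560/em 590 nm) gave viability, from which percent growth relative to untreated wells was derived after blank subtraction and Grubbs outlier removal.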
`O=[N+]([O-])c1cccc2c(N=Nc3ccc4ccccc4c3O)c(O)cc(S(=O)(=O)O)c12` registered a cell growth of 74.2 ± 40%.
The compound `CC(C)=CC1C(C(=O)O)C1(C)C` (centres undefined) gave a cell growth of 103 ± 37%.
For `CCC1CN2CCc3cc(OC)c(OC)cc3C2CC1CC1c2cc(OC)c(OC)cc2CCN1C(=O)C1CCCN1C(=O)OCc1ccccc1` (centres undefined), the cell growth turned out to be 122 ± 21%.
`COc1cc(/C=C/C(=O)CC(=O)/C=C/c2ccc(O)c(OC)c2)ccc1O`: the cell growth was determined as 89 ± 24%.
Consider `O=C(CC(O)(C(F)(F)F)C(F)(F)Cl)CC(O)(C(F)(F)F)C(F)(F)Cl` (centres undefined), for which the cell growth was 66.8 ± 21%.
Compound `COc1cc2c[n+](C)c3c4cc5c(cc4ccc3c2cc1OC)OCO5` yielded a cell growth of 48.7 ± 21%.
In the case of `Cc1c2ccncc2cc2c1[nH]c1ccccc12`, the cell growth was 101 ± 20%.
The result for `C/C=C(\CCC1NCCc2c1[nH]c1ccccc21)[Si](C)(C)C` (centres undefined) reads 86.5 ± 9.4%.
Take `CN1CCN(CCCN2c3ccccc3Sc3ccc(C(F)(F)F)cc32)CC1`: the cell growth stood at 79.1 ± 24%.
Consider `COC(=O)c1[nH]c(=S)[nH]c(=O)c1-c1ccc(Cl)cc1`, for which the cell growth was found to be 37.8 ± 14%.
As to `CCN1C=C/C(=C\C=C\c2cc[n+](CC)c3ccccc23)c2ccccc21`, the cell growth is 22.2 ± 4.2%.
As for `CC(=O)NC(CC(C)C)C(=O)NC(Cc1ccccc1)C(=O)CCl` (centres undefined), the cell growth worked out at 88.6 ± 12%.
Regarding `O=C1C=Cc2ncccc2C1=O`, the cell growth is 97.9 ± 16%.
Turning to `CC(C)[Si]1(C(C)C)OCC2OC(n3cnc4c(N)ncnc43)C(N)C2O[Si](C(C)C)(C(C)C)O1` (centres undefined), the cell growth was found to be 85.1 ± 22%.
As for `Oc1cc(-n2cccn2)c(O)cc1-n1cccn1`, the cell growth worked out at 103 ± 13%.
Turning to `CO[C@@H]1C[C@](C)(O)Cc2cc3c(c(O)c21)C(=O)c1c(O)cc2c(c1C3=O)O[C@@H]1O[C@@]2(C)[C@H](O)[C@@H](N(C)C)[C@@H]1O`, the cell growth is 37.7 ± 42%.
On to `C[n+]1c(-c2ccc(/C=C/C=N/NC(=O)c3ccc(C(=O)N/N=C/C=C/c4ccc(-c5cn6ccccc6[n+]5C)cc4)cc3)cc2)cn2ccccc21`, for which the cell growth was found to be 138 ± 18%.
As to `CN(C)CCCCN1CCc2c(n(C)c3ccccc23)C1=O`, the cell growth turned out to be 101 ± 13%.
In the case of `Nc1nc(SCc2ccccc2Cl)c2[nH]cnc2n1`, the cell growth came out at 106 ± 13%.
Take `COc1cc(/C=C(\OC(C)=O)c2ccc3c(c2)OCO3)cc(OC)c1OC`: the cell growth turned out to be 162 ± 58%.
For `COc1ccc2c(c1[N+](=O)[O-])CC[C@@H]1[C@@H]2CC[C@]2(C)C(=O)CC[C@@H]12`, the cell growth was 152 ± 33%.
In turn, `BrCCC[P+](c1ccccc1)(c1ccccc1)c1ccccc1` gave a cell growth of 42.9 ± 7.3%.
In turn, `CCCC(=O)OCC1OC(n2ccc(N)nc2=O)C(OC(=O)CCC)C1OC(=O)CCC` (centres undefined) registered a cell growth of 31.7 ± 19%.
The compound `Cc1cc2c(c3oc(C4(C)OC4C4OC4C)cc(=O)c13)C(=O)c1c(O)c(C3CC(C)(N(C)C)C(O)C(C)O3)cc(C3CC(N(C)C)C(O)C(C)O3)c1C2=O` (centres undefined) came in with a cell growth of 47.6 ± 40%.
The result for `COC1/C=C/OC2(C)Oc3c(C)c(O)c4c(c3C2=O)C(=O)C=C(NC(=O)/C(C)=C\C=C\C(C)C(OC=O)C(C)C(O)C(C)C(OC(C)=O)C1C)C4=O` (centres undefined) reads 66.6 ± 67%.
On to `CCOC(=O)Nc1nc2ccc(Cn3cccc3)cc2[nH]1`, for which the cell growth was 127 ± 20%.
Regarding `Nc1ccc(OCCCc2c(-c3ccccc3)nc(N)[nH]c2=O)cc1`, the cell growth came out at 82.7 ± 20%.
In turn, `O=S(=O)(O)c1cc(N=Nc2cc(S(=O)(=O)O)c3ccccc3c2O)ccc1/C=C/c1ccc(N=Nc2cc(S(=O)(=O)O)c3ccccc3c2O)cc1S(=O)(=O)O` yielded a cell growth of 110 ± 24%.
Consider `NC(=S)NN=Cc1ncccc1O`, for which the cell growth stood at 95.3 ± 16%.
The result for `CCCCC(/C=N/N=C(N)N)CC.Cc1cc(O)c(C(C)C)cc1S(=O)(=O)O` reads 91.8 ± 17%; that for `O=C1C=CC(=O)c2c(O)c(N3CCN(CCOCCO)CC3)c(Br)c(O)c21`, 18 ± 6.4%; that for `Cc1nc(-n2nc(-c3ccccc3)cc2-c2ccccc2)sc1C(=O)/C=C/c1ccc(Cl)c(Cl)c1`, 109 ± 25%.
The compound `CC(Cc1ccccc1)NC1=NCCO1` (centres undefined) returned a cell growth of 88.1 ± 13%.
Compound `O=c1cnn(C2OC(CO)C(O)C2O)c(=S)[nH]1` (centres undefined) returned a cell growth of 100 ± 24%.
The compound `COc1cc(-c2cc(=O)c3c(OC)c(OC)c(OC)c(OC)c3o2)cc(OC)c1OC` registered a cell growth of 79 ± 21%.
Take `Oc1ccc2ccccc2c1N=Nc1cccc2ccccc12`: the cell growth was 82.9 ± 12%.
The result for `CC1CCCC(C(=O)/C(=C/c2cccc(Cl)c2)C(=O)C(=O)O)C1` (centres undefined) reads 93.9 ± 27%; that for `Nc1nc(N)c(-c2cccc(C(F)(F)F)c2)c(Cc2cccc(C(F)(F)F)c2)n1`, 114 ± 34%; that for `CC(C)c1cccc(O)c(=O)c1`, 91.8 ± 19%.

The record behind these values is the supplement of paper PMC3484114.
